# Measurements: PMC7862700, “An all-to-all approach to the identification of sequence-specific readers for epigenetic DNA modifications on cytosine”
# Assays:
# Assay in all cases: DAPPL (digital affinity profiling via proximity ligation, sequencing); 10 mM Tris-HCl pH 7.5, 50 mM NaCl, 1 mM DTT, 4% glycerol, room temperature, 30 min; GST-TFs on glutathione beads, 16-mer random dsDNA library, 0.1% formaldehyde crosslink after washing; high values mean tight binding
# FLI1 = target: T1, FLI1 (Homo sapiens, UniProt Q01543 1-452); conditions: protein: recombinant; tags: N-terminal GST; dsDNA, one strand shown
# T1 sequence: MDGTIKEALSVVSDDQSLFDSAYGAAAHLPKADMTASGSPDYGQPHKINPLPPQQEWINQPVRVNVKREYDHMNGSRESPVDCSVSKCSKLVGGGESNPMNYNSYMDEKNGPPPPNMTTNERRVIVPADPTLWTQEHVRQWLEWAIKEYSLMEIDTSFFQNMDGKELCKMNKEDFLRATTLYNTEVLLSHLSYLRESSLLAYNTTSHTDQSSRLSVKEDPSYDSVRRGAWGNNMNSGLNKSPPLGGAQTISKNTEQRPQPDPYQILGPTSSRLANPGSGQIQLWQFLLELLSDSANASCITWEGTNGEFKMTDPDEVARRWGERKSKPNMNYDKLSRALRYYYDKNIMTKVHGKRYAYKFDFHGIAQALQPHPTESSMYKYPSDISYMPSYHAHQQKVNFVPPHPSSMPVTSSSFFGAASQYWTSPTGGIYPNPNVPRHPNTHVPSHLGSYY
# In short: (§1)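 Pools of DNA-barcoded human transcription factors, expressed in yeast as GST fusions on glutathione beads and combined with a tag-only sample, were incubated with 200 nmole of a 16-mer random double-stranded DNA library. Incubation took 30 min at room temperature in Tris/NaCl/DTT/glycerol buffer and was followed by washing, 0.1% formaldehyde crosslinking, proximity ligation (BsaI/T4 ligase, 1 h, 37 °C), PCR amplification and sequencing on an Illumina NextSeq500. Binding signal is the ratio of a hexamer's read frequency for a factor to its frequency for the tag-only sample.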
# ELK1 = target: T2, ELK1 (Homo sapiens, UniProt P19419 1-428); conditions: protein: recombinant; tags: N-terminal GST; dsDNA, one strand shown
# T2 sequence: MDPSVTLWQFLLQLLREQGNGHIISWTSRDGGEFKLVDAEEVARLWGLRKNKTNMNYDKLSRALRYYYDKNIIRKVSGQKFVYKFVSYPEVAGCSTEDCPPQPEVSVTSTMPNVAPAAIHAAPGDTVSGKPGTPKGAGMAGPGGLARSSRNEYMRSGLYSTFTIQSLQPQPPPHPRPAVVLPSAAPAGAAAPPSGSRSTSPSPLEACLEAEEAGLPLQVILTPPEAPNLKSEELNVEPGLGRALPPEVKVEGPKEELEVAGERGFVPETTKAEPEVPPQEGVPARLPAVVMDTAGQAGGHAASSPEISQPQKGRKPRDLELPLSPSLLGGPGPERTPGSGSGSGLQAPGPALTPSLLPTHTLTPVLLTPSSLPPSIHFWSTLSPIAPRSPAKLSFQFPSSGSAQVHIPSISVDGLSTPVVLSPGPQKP
# In short: as §1
# GABPA = target: T3, GABPA (Homo sapiens, UniProt Q06546 1-454); conditions: protein: recombinant; tags: N-terminal GST; dsDNA, one strand shown
# T3 sequence: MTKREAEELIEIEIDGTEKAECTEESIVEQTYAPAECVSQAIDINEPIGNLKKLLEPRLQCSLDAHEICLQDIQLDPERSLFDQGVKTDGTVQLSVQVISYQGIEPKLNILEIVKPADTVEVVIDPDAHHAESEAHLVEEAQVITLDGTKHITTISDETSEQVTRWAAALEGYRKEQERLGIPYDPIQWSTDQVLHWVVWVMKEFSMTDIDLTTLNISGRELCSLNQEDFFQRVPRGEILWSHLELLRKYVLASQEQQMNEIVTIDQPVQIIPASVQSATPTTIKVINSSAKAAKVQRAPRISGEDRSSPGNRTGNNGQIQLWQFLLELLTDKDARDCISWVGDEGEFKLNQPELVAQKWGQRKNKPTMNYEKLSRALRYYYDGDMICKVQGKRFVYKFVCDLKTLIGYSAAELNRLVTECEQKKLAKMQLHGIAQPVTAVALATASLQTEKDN
# In short: as §1
# ERG = target: T4, ERG (Homo sapiens, UniProt P11308 1-479); conditions: protein: recombinant; tags: N-terminal GST; dsDNA, one strand shown
# T4 sequence: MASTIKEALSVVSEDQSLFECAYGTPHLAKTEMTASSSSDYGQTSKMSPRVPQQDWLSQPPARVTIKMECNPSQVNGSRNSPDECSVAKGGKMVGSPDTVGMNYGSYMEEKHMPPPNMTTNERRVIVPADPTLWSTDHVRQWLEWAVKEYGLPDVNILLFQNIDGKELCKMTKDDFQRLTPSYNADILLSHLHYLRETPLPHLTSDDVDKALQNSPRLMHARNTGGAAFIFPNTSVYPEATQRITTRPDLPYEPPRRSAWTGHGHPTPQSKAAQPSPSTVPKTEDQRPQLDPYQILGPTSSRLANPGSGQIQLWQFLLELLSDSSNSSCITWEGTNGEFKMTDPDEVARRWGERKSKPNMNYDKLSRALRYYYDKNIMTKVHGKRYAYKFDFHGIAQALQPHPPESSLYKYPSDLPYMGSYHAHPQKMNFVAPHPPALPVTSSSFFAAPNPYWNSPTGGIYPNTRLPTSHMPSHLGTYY
# In short: as §1
# ELF1 = ELF1 (Homo sapiens, UniProt P32519 1-619); conditions: protein: recombinant; tags: N-terminal GST; dsDNA, one strand shown
# In short: as §1
# EHF = target: T5, EHF (Homo sapiens, UniProt Q9NZC4 1-300); conditions: protein: recombinant; tags: N-terminal GST; dsDNA, one strand shown
# T5 sequence: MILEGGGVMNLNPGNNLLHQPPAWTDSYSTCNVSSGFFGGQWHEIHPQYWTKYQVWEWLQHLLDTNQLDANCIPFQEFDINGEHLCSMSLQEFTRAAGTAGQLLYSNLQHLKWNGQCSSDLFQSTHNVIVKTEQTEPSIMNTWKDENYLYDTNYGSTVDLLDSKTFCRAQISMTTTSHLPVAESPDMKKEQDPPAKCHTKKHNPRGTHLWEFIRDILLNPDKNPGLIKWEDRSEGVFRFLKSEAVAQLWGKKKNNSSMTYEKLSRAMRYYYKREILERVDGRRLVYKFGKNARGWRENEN
# In short: as §1
# SPI1 = SPI1 (Homo sapiens, UniProt P17947 1-270); conditions: protein: recombinant; tags: N-terminal GST; dsDNA, one strand shown
# In short: as §1
# SPIB = SPIB (Homo sapiens, UniProt Q01892 1-262); conditions: protein: recombinant; tags: N-terminal GST; dsDNA, one strand shown
# In short: as §1
# ELK3 = target: T6, ELK3 (Homo sapiens, UniProt P41970 1-407); conditions: protein: recombinant; tags: N-terminal GST; dsDNA, one strand shown
# T6 sequence: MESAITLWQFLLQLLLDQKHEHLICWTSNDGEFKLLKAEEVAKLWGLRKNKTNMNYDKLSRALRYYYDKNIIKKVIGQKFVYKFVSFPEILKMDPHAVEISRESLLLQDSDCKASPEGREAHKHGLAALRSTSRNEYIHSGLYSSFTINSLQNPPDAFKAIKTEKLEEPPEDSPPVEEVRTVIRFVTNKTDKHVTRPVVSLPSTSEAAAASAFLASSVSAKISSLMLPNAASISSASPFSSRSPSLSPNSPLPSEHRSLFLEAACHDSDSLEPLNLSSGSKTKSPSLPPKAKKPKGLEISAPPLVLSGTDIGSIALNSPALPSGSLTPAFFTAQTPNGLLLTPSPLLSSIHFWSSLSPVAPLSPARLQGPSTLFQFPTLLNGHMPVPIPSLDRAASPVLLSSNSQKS
# In short: as §1
# FEV = target: T7, FEV (Homo sapiens, UniProt Q99581 1-238); conditions: protein: recombinant; tags: N-terminal GST; dsDNA, one strand shown
# T7 sequence: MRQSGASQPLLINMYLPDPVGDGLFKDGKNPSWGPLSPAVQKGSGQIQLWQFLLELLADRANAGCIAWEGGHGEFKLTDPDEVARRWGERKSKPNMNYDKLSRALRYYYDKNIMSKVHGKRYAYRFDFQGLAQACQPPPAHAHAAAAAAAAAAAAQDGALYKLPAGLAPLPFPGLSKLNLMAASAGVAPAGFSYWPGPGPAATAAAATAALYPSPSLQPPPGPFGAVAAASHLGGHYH
# In short: as §1
# ETV5 = ETV5 (Homo sapiens, UniProt P41161 1-510); conditions: protein: recombinant; tags: N-terminal GST; dsDNA, one strand shown
# In short: as §1
# HSF1 = HSF1 (Homo sapiens, UniProt Q00613 1-529); conditions: protein: recombinant; tags: N-terminal GST; chain copies: 3; dsDNA, one strand shown
# In short: as §1
# SPIC = target: T8, SPIC (Homo sapiens, UniProt Q8N5J4 1-248); conditions: protein: recombinant; tags: N-terminal GST; dsDNA, one strand shown
# T8 sequence: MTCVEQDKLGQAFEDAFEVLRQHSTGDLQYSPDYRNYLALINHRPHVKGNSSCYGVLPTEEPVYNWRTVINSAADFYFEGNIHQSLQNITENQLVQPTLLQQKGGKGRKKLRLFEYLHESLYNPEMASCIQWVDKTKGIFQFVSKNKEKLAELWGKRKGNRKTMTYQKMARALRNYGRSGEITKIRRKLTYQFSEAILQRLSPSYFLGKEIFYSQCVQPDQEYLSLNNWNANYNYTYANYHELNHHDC
# In short: as §1
# ELF4 = ELF4 (Homo sapiens, UniProt Q99607 1-663); conditions: protein: recombinant; tags: N-terminal GST; dsDNA, one strand shown
# In short: as §1
# ELK4 = target: T9, ELK4 (Homo sapiens, UniProt P28324-2 1-405); conditions: protein: recombinant; tags: N-terminal GST; dsDNA, one strand shown
# T9 sequence: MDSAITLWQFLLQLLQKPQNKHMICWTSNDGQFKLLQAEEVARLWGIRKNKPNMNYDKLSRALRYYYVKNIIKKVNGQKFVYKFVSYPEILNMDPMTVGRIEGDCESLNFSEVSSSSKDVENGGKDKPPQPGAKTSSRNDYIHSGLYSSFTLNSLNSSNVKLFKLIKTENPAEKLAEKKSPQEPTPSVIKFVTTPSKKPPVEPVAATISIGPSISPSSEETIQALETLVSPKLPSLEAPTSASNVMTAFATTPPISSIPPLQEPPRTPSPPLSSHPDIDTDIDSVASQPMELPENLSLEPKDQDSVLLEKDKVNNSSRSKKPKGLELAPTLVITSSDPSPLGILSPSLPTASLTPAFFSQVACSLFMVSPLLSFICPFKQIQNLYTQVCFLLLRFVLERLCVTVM
# In short: as §1
# ETV2 = target: T10, ETV2 (Homo sapiens, UniProt O00321 1-342); conditions: protein: recombinant; tags: N-terminal GST; dsDNA, one strand shown
# T10 sequence: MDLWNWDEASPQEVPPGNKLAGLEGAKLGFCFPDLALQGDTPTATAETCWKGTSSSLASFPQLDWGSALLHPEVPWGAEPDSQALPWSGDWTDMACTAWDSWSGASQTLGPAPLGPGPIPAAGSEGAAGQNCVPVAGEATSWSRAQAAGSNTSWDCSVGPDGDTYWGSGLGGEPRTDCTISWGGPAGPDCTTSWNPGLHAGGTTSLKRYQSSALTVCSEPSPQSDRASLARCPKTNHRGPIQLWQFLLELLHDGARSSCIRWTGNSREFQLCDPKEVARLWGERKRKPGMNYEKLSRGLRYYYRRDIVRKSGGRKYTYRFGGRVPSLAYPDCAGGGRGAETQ
# In short: as §1
# ELF3 = target: T11, ELF3 (Homo sapiens, UniProt P78545 1-371); conditions: protein: recombinant; tags: N-terminal GST; dsDNA, one strand shown
# T11 sequence: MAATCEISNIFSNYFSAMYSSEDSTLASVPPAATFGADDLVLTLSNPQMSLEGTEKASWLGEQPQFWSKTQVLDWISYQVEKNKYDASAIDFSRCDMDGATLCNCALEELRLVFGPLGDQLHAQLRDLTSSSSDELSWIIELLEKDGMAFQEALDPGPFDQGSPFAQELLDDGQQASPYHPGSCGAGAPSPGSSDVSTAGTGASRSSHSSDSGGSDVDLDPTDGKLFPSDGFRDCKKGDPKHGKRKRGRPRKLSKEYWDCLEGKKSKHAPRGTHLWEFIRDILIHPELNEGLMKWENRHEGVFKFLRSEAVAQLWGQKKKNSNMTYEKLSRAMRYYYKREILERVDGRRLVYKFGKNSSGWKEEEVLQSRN
# In short: as §1
# CRX = CRX (Homo sapiens, UniProt O43186 1-299); conditions: protein: recombinant; tags: N-terminal GST; dsDNA, one strand shown
# In short: as §1
# ETV1 = ETV1 (Homo sapiens, UniProt P50549 1-477); conditions: protein: recombinant; tags: N-terminal GST; dsDNA, one strand shown
# In short: as §1
# HSF1, sequence (Q00613 whole entry): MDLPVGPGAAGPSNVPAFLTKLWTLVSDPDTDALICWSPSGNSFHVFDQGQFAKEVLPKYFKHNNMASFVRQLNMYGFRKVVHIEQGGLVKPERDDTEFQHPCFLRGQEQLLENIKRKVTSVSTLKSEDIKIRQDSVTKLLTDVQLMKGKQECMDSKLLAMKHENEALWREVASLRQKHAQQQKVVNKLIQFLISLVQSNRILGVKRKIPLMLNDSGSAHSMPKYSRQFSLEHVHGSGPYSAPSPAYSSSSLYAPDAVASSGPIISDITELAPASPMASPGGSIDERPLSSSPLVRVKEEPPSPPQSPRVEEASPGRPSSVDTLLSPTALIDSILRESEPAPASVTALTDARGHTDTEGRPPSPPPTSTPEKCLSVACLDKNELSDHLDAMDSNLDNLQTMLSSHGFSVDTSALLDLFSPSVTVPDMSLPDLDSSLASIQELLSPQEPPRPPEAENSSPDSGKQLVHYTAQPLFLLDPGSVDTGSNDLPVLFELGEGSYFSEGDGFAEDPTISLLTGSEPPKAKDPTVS
# SPIB, sequence (Q01892 whole entry): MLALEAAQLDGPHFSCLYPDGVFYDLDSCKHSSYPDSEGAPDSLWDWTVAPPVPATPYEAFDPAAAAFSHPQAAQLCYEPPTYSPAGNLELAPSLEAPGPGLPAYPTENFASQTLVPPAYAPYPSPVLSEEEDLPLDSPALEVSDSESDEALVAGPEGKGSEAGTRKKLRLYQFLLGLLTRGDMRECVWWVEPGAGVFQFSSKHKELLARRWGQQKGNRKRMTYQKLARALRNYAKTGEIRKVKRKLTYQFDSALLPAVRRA
# ELF4, sequence (Q99607 whole entry): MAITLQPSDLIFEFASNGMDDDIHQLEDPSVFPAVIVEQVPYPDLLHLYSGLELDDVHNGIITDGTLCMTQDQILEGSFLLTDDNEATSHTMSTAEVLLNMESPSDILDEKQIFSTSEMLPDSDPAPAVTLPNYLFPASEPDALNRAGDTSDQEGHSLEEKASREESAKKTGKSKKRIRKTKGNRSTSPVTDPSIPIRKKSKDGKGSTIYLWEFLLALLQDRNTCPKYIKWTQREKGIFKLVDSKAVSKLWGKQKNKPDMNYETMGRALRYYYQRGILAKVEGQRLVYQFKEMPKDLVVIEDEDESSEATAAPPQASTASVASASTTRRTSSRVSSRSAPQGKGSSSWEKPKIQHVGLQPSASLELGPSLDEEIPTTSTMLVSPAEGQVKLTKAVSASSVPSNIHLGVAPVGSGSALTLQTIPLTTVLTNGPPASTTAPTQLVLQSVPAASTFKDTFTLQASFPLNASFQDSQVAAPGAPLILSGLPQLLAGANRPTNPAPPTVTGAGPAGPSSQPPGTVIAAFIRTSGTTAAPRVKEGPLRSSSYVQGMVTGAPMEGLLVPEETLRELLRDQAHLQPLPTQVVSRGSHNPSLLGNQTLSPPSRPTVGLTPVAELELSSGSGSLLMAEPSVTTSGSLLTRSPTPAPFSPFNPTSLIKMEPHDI
# ELF1, sequence (P32519 whole entry): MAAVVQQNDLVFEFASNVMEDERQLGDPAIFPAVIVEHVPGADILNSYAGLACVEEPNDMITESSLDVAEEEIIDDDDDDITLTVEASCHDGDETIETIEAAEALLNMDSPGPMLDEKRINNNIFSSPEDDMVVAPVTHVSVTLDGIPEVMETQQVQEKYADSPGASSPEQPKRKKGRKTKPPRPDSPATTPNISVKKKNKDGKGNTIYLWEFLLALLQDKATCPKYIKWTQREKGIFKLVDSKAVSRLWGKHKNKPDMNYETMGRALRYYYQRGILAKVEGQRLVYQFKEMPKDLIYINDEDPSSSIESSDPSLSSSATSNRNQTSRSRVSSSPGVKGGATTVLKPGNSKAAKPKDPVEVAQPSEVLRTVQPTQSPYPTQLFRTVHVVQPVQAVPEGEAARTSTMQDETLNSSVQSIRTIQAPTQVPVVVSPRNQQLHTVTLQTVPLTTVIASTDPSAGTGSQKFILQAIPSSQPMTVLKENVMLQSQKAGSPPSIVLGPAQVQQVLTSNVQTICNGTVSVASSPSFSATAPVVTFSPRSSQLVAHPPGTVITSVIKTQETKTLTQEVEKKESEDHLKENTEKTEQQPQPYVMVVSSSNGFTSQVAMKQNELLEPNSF
# ETV1, sequence (P50549 whole entry): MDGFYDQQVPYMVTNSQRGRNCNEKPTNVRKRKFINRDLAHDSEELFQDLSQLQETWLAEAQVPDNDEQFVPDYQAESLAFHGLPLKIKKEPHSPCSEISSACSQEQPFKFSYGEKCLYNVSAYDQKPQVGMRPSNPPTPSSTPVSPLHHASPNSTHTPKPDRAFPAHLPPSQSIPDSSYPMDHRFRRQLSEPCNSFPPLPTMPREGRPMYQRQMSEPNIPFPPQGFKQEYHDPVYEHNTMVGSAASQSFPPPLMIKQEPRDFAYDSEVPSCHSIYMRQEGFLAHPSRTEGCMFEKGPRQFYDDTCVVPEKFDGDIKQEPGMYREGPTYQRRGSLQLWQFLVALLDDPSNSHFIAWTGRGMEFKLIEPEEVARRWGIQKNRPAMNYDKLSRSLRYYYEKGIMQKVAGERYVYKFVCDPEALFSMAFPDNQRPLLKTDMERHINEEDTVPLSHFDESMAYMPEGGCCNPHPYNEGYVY
# CRX, sequence (O43186 whole entry): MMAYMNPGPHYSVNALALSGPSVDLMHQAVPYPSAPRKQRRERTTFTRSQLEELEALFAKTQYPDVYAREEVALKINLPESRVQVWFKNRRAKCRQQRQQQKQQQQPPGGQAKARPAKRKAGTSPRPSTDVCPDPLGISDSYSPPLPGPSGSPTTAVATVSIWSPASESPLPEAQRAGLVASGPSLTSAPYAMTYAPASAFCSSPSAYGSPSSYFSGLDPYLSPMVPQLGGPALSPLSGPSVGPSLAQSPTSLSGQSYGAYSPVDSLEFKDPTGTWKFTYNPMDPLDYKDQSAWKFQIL
# ETV5, sequence (P41161 whole entry): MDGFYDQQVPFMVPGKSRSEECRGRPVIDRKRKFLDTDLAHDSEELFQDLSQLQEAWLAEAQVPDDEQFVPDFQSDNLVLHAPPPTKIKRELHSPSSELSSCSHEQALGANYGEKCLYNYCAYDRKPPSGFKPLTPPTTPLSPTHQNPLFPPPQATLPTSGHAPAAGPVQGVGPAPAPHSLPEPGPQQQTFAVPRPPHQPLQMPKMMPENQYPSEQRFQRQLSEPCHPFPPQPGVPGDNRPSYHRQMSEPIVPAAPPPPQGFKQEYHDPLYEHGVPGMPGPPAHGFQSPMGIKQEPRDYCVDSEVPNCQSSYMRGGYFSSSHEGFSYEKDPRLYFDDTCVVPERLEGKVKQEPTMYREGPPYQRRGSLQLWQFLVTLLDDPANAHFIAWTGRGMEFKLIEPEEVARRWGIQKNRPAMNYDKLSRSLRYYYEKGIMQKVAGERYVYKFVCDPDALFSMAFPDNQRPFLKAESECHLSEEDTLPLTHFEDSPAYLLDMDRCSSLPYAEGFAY
sequence,measurement,setting,value
CCGCTC,binding signal,FLI1,"1.53 fold enrichment (6-mer frequency, TF over GST control)"
same,binding signal,ELK1,"1.52 fold enrichment (6-mer frequency, TF over GST control)"
same,binding signal,GABPA,"1.39 fold enrichment (6-mer frequency, TF over GST control)"
same,binding signal,ERG,"1.47 fold enrichment (6-mer frequency, TF over GST control)"
same,binding signal,ELF1,"1.58 fold enrichment (6-mer frequency, TF over GST control)"
same,binding signal,EHF,"1.54 fold enrichment (6-mer frequency, TF over GST control)"
same,binding signal,SPI1,"1.48 fold enrichment (6-mer frequency, TF over GST control)"
same,binding signal,SPIB,"1.59 fold enrichment (6-mer frequency, TF over GST control)"
same,binding signal,ELK3,"1.49 fold enrichment (6-mer frequency, TF over GST control)"
same,binding signal,FEV,"1.61 fold enrichment (6-mer frequency, TF over GST control)"
same,binding signal,ETV5,"1.46 fold enrichment (6-mer frequency, TF over GST control)"
same,binding signal,HSF1,"1.24 fold enrichment (6-mer frequency, TF over GST control)"
same,binding signal,SPIC,"1.53 fold enrichment (6-mer frequency, TF over GST control)"
same,binding signal,ELF4,"1.6 fold enrichment (6-mer frequency, TF over GST control)"
same,binding signal,ELK4,"1.65 fold enrichment (6-mer frequency, TF over GST control)"
same,binding signal,ETV2,"1.52 fold enrichment (6-mer frequency, TF over GST control)"
same,binding signal,ELF3,"1.54 fold enrichment (6-mer frequency, TF over GST control)"
same,binding signal,CRX,"1.21 fold enrichment (6-mer frequency, TF over GST control)"
same,binding signal,ETV1,"1.45 fold enrichment (6-mer frequency, TF over GST control)"
